The sample as a whole holds a higher share of hits than the screen did.
Pf Dd2 growth: qHTS Primary assay for Inhibitors of Plasmodium falciparum Dd2 growth in vitro | P. falciparum Dd2 growth, SYBR Green, 72 h | Potency, µM (titrated, usually from 28.9 µM), usual class: inhibitors | 4.3% of 120,000 active; active = well fitted inhibition curve with a large enough effect; also: nearly all actives have a fitted effect of over 65% in size
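Infected erythrocytes (Dd2, 0.3% parasitemia, 2.5% hematocrit final) are added to compound in RPMI-1640/Albumax II medium, grown 72 h at 37C in low oxygen, then lysed with saponin/Triton-X containing SYBR Green and read by fluorescence.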
Large screens that a line does not name were inactive; ! = not confirmed by another sample.

CC1(c2noc(C3(C)CCOCC3)n2)CCNCC1	none
CC(C)CCC(=O)NC1CCN(c2cnn(C)c(=O)c2)CC1	none
Cc1ccc(C)c(C(=O)Nc2ccc3c(N4CCCC4)ncnc3c2)c1	Pf Dd2 growth 2.5µM
COc1ccccc1CNC(=O)Cc1c(C)c2c(cc(C)c3c(C)c(C)oc32)oc1=O	none
Cc1cc(C(=O)N2CC(N(C)Cc3cccnc3)C2)n[nH]1	none
N#Cc1ccc(CN2CCC3(CC2)CC(=O)c2ccc(Cl)cc2O3)cc1	Pf Dd2 growth 11µM
CN(C)CC1(O)CCCN(Cc2ccc(-c3ccc(Cl)cc3)o2)C1 (stereo not drawn)	none
Cc1cccc(Nc2c3c(nc4nncn24)CCC3)c1	none
CC(C)(C)OC(=O)N1CCC(NC(=O)c2nc(-c3ccccc3)c3ccccn23)CC1	none
O=C(c1ccncc1)N1CCCC1c1nc(CCOCC2CCCC2)no1 (stereo not drawn)	none
COCCCNC(=O)c1cnn(-c2ccc(F)cc2F)c1C1CCNCC1	none
COc1ccc(S(=O)(=O)N[C@H]2[C@H](O)[C@H](O)C[C@@H]2c2ccc(C(F)(F)F)nc2)cc1	none
COc1ccc(CN2CC[C@H]3COC(=O)N3c3ccccc3C2)cc1	none
C[S+](=O)([O-])N1CCC(Cn2ccc3c(N4CCOCC4)nc(-c4cccc5[nH]ccc45)cc32)CC1	none
Cc1cc(C(F)(F)F)nc(CCNc2cc(C3CC(N)C3)nc(N)n2)n1 (stereo not drawn)	none
COc1ccc(OC)c(NC(=O)Cn2nc3n(c2=O)CCCCC3)c1	none
COCCOCC(=O)N1[C@@H]2CC[C@H]1CC(NC(=O)c1ccc(F)cc1)C2 (stereo partly drawn)	none
COc1ccc(C(=O)NC2CCN(C(=O)c3cc4c(=O)[nH]c(C)cn4n3)CC2)cc1	none
COc1cccc(CNC[C@H]2O[C@H](Cc3cc(CN4CCOCC4)on3)CC[C@@H]2O)c1	none
O=C(NCc1ccncc1)c1c(OCC2CC2)cc(=O)n2c1CCCCC2	none
O=C(C1CC1)N1CCC2(C1)C(=O)N(CCc1ccccc1)c1ccccc12 (stereo not drawn)	Pf Dd2 growth 6.3µM!
COc1ccc(Cn2c(C3CCN(C(=O)c4ccsc4)CC3)n[nH]c2=O)cc1	none
O=C(c1cccnc1)N1CCC(N2C(=O)C(OCC3CC3)C23CCOCC3)CC1 (stereo not drawn)	none
COc1ccc(C(=O)N2CCCOCCNC(=O)CC2)cc1F	none
CCOC(=O)c1c(NC(=O)COc2ccccc2)sc(C(C)=O)c1C	none
COc1ccc2ccc(OCc3nc(C(=O)NC(C)c4n[nH]c(C)n4)co3)cc2c1 (stereo not drawn)	none
O=C(c1ccco1)N1CCC(Oc2cccc(F)c2)C1 (stereo not drawn)	none
Cc1ccc(NC(=O)N2C[C@@H](F)C[C@H]2C(=O)N2CCc3ccccc3C2)cc1C	none
COc1ccc(CN2CCC3(CC2)CC(O)CCO3)cc1OC (stereo not drawn)	none
COc1ccc2cc(C(=O)N3CCC(Cc4ccc(C(=O)NC5CC5)cc4)CC3)[nH]c2c1	Pf Dd2 growth 4.5µM
COCc1cc(=O)n(CC(=O)Nc2ccccc2)c(N2CCOCC2)n1	none
CCN(CC)C(=O)CC[C@@H]1CNC(=O)[C@@H]2C[C@H](NCc3ccccc3)CN12	none
Cc1ccc(-n2nc(C)c([C@H]3C=C[C@@H](O)C3)c2C)cc1Cl	none
COc1ccc(CCNC(=O)CCCCn2c(=O)c3ccccc3n(CC(=O)Nc3ccccc3C)c2=O)cc1OC	none
COc1cccc(S(=O)(=O)NCCc2noc(-c3cccnc3)n2)c1	none
COCCOC1CCOC2(CCN(C(=O)Cc3c[nH]c4ccccc34)CC2)C1 (stereo not drawn)	Pf Dd2 growth 11.2µM
Cc1cn(CC(=O)NC2CCOC3(CCOCC3)C2)c(=O)[nH]c1=O (stereo not drawn)	none
CC(C)N1C[C@H](O)C[C@H]1c1nnc2n1CCN(C(=O)CCc1nc3ccccc3s1)C2	none
CNC(=O)[C@@H]1CN(C(=O)c2cc3cc(OC)ccc3[nH]2)C[C@H]1c1nc(C)no1	none
CC(C)c1noc(-c2cn(C3CCN(C(=O)C4(c5ccccc5)CC4)C3)nn2)n1 (stereo not drawn)	none
Cc1noc(C)c1-c1cc2cc(C(C)C)oc2c(NC2CCOCC2)n1	Pf Dd2 growth 11µM
COc1ccc(CC(=O)NC2CCN(c3cc(-c4ccc(Cl)cc4)[nH]n3)CC2)cc1	none
COC(=O)c1ccccc1NC(=O)N1CCc2c(sc3c2CCCC3)C1c1ccc(F)cc1 (stereo not drawn)	none
FC(F)(F)c1ccc2nc([C@H]3CCN(C4CCCCC4)C3)[nH]c2c1	Pf Dd2 growth 7.94µM
COc1cccc2sc(N(Cc3cccnc3)C(=O)Cc3ccccc3)nc12	none
COc1ccc(-c2cc(C[C@@H]3CC[C@H](O)[C@@H](CNC(=O)Nc4ccccc4)O3)no2)cc1	none
Cc1nn(-c2ccccc2)nc1C(=O)N[C@H](C)c1onc(-c2cccnc2)c1C(=O)O	none
COC(=O)Cc1c(C)c2ccc3c(c2oc1=O)CN(Cc1ccccc1OC)CO3	Pf Dd2 growth 12.6µM
Cc1cccc(N(C)c2nc3ccccc3c3nnc(C)n23)c1	Pf Dd2 growth 0.45µM
